ALR inh = inhibitors of human ALR sulfhydryl oxidase, primary screen, biochemical, H2O2 detection, HRP-luminol luminescence, single point | inhibition, % (no concentration beside the values) | purified ALR, DTT oxidation | actives 3.8% (n = 290,000);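 active = mean replicate inhibition above about 79%, with every replicate also reaching it, limit read from the data; inconclusive = only one of the two criteria met; inactive = mean below limit and not every replicate reaching it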
Target sequence (P55789 whole entry, looked up): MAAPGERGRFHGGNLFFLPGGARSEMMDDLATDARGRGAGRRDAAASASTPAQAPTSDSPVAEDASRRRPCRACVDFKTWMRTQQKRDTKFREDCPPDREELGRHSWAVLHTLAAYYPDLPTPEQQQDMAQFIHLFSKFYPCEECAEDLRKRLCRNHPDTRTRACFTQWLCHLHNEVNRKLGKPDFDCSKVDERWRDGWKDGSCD
H9c2 protect = cardioprotection against H2O2-induced cell death, primary screen, uHTS, H9c2 cells, ATPLite luminescence. H9c2 cardiomyocytes, H2O2 injury protection, 2 h. protection from H2O2 cell death, % at 20 µM. actives 0.63% (n = 360,000). AID 588492, 2011;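 active = compounds giving at least 50% protection of heart cells from peroxide-induced death in the single-dose screen, raw or plate-pattern-corrected value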;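 note: 0% = DMSO wells with peroxide and 100% = DMSO wells without peroxide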
PHOSPHO1 block = PubChem AID 1565; recombinant PHOSPHO1, absorbance phosphatase assay; inhibition, % at 13.3 µM; actives 1.1% (n = 290,000); in the data active = inhibition above about 60%
Target sequence (Q8TCT1 whole entry, looked up): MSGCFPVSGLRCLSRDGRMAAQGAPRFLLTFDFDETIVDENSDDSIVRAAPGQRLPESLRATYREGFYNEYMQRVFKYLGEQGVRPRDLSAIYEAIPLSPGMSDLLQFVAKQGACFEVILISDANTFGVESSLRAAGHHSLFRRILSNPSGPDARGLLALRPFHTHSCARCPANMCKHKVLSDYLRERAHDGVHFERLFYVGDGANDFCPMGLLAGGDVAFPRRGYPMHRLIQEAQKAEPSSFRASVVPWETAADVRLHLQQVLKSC
PfG6PD inh = PfG6PD enzyme inhibitors, primary screen, biochemical, fluorescence intensity, uHTS | glucose-6-phosphate dehydrogenase-6-phosphogluconolactonase (Plasmodium falciparum 3D7) | PfGluPho enzyme, NADPH resazurin-diaphorase fluorescence | inhibition, % at 20 µM | actives 0.78% (n = 350,000);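 active = inhibition reaching at least a set limit at 20 µM in the primary screen, cut at about 59% in these data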;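 note: 0% = DMSO wells with substrate and 100% = DMSO wells lacking glucose-6-phosphate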
M18AAP inhibitor = PfM18AAP inhibitors, malaria aminopeptidase, primary screen, biochemical, QFRET, recombinant enzyme | M18 aspartyl aminopeptidase (Plasmodium falciparum 3D7) | H-Glu-NHMec fluorogenic cleavage | actives 1.2% (n = 290,000) | inhibition, % at 7.35 µM;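 active = inhibition above the campaign mean inhibition over all tested compounds plus 3 SD, cut at about 28% in these data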;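 note: 0% = plate median of test compound wells and 100% = 2 mM ZnCl2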
* = called active by the depositor; u = inconclusive; x = no result shown. Only some compounds are listed: those with a hit (about 5.6% of all), similar ones and a draw of the others.

SMILES	ALR inh	H9c2 protect	PHOSPHO1 block	PfG6PD inh	M18AAP inhibitor
CC(C)N1CC=C2C(C#N)=C(N)C(C#N)(C#N)C(c3ccccc3)C2C1 (stereo unspecified)	55	22	17	8	10
CC(Nc1ccccc1)c1cc(Cl)ccc1O (stereo unspecified)	99*	-17	2	4	0
C[C@@H]1CN([C@H](C)CO)C(=O)CCCn2nncc2CO[C@H]1CN(C)S(=O)(=O)c1ccc(Oc2ccccc2)nc1	x	0	x	-2	x
Cn1c(CNc2nc3ccccc3n2CCN2CCCCC2)nc2ccccc21	-7	17	29	-6	-2
O=C(CSc1nnc(CNC(=O)c2ccco2)o1)Nc1nc2ccccc2s1	-8	-6	-58	2	29*
COC(=O)C1C(O)=C(C=Nc2ccc(N)cc2)C(=O)CC1(C)C (stereo unspecified)	26	1	29	7	15
COc1cc(OC)cc(-c2cn[nH]c2N)c1	99*	8	52	-3	-5
CC1CCCCC1NC(=O)COC(=O)c1c2c(nc3ccccc13)/C(=C\c1ccco1)CC2 (stereo unspecified)	x	3	x	13	x
CCOC(=O)N1CCC(=NNC(N)=O)C1	x	6	x	-15	x
Cc1ccc(-c2nc3cnccn3c2Nc2ccccc2)o1	98*	-34	-4	44	x
Nc1nc(N2CCN(c3ccc(F)cc3)CC2)n[nH]1	98*	0	33	8	9
Cc1ccc(C2(CCNCc3ccc(N(C)C)cc3)CCOC(C(C)C)C2)cc1 (stereo unspecified)	x	-18	64*	16	0
COc1ccc(C(=O)/C=C/c2cn(CN3CCN(C)CC3)c3ccccc23)cc1	3	-9	5	45	3
COc1cc(/C=N/n2cnn(Cc3ccccc3Cl)c2=S)cc(OC)c1OC	-3	-8	-115	25	18
CC(=O)Nc1ccc(NC(=O)CSc2cn(CC(=O)N3CCOCC3)c3ccccc23)cc1	99*	-1	22	2	3
C=CCNc1ncnc2c1ncn2[C@H]1CN(CCN2CCOCC2)C[C@@H](CO)O1	x	1	x	x	x
CC(C)Oc1cccc(C(=O)Nc2nnc([C@H]3C[C@H](O)[C@@H](CO)O3)s2)c1	x	0	x	x	x
Cc1cc(C)cc(Cn2c3ccc(NC(=O)NCc4ccc(F)cc4)cc3c(=O)n2C)c1	x	-6	x	x	x
Cc1sc(NC(=O)c2ccco2)c(C(=O)c2ccc(Cl)cc2)c1C	97*	-10	5	-5	1
NCc1csc(Nc2ccc(C(=O)c3ccccc3)cc2)n1	x	-1	x	x	x
COC(=O)c1sc(-c2ccc(Cl)cc2)cc1NC(=O)/C=C/C(=O)O	84*	-7	3	-21	-3
COc1ccc(NC(=O)CCCNC(=O)c2ccc(Cl)cc2)cc1S(=O)(=O)N1CCOCC1	x	-2	x	-6	x
O=C(CCCN=C1NS(=O)(=O)c2ccccc21)OCC(=O)c1ccccc1Cl	-1	-2	x	3	x
O=C(NCCc1c[nH]c2ccccc12)C(=O)NCC(c1ccco1)N1CCN(c2ccccc2F)CC1 (stereo unspecified)	-3	63*	-7	-1	-13
CCN(CC)c1ccc(C2CC(=O)NC3=C2C(=O)CC(C)(C)C3)cc1 (stereo unspecified)	95*	-8	11	11	9
SMILES	ALR inh	H9c2 protect	PHOSPHO1 block	PfG6PD inh	M18AAP inhibitor
COC(=O)c1ccc(/C=N/Nc2nc(-c3ccccc3)cs2)cc1	70	3	4	-10	9
O=C(NCc1ccc2c(c1)OCO2)c1n[nH]c(=O)c2ccccc12	6	68*	-22	-5	0
O=[N+]([O-])c1cccc(C(=S)N2CCN(c3ccccc3)CC2)c1	6	-10	79*	46	8
CCOC(=O)c1c(-c2ccc(C)cc2)csc1NC(=O)CCN1CCOCC1	92*	2	-9	12	3
CCc1ccc(NC(=O)c2ccc3nc(N)sc3c2)cc1	91*	-20	22	2	1
Cc1ccc(C)c(N2CCN(Cc3nnnn3C3CCCCC3)CC2)c1	-2	-12	-14	-3	-5
CC(C)(C)c1cc(C(=O)N/N=C/c2ccc(F)cc2)n(-c2ccccc2)n1	-3	-2	4	26	-9
O=C1CC(SCc2nc3ccccc3[nH]2)C(=O)N1c1cccc(Cl)c1 (stereo unspecified)	98*	18	17	9	-15
COCCn1c(SCC(=O)N2CCCCC2)nc2c(c1=O)SCC2	-3	1	22	4	-1
Cc1cc(Br)cn2c(Cc3ccsc3)c(-c3ccc(Cl)cc3)nc12	x	-3	x	x	x
O=c1c([N+](=O)[O-])c(O)c2ccccc2n1Cc1ccccc1	99*	6	42	18	11
Cc1cc2c(cc(C(=O)OC(C(=O)NCc3ccco3)C(C)C)n2C)o1 (stereo unspecified)	2	-8	66*	5	5
CCN(C(=O)c1cnc(N2CCN(c3ncccn3)CC2)c2ccccc12)c1cccc(Cl)c1	-33	-4	50	25	5
O=C(Cc1ccc([N+](=O)[O-])cc1)N1CCN=C1SCc1ccccc1	-4	-4	-18	2	0
Cc1csc(SCC(=O)Nc2cc(S(=O)(=O)N3CCOCC3)ccc2N2CCOCC2)n1	-1	4	-119	-6	1
O=C(NCc1ccccc1)C(c1ccncc1)N(C(=O)c1csnn1)C1CC1 (stereo unspecified)	-17	-2	62*	-13	2
Cc1nn(C2CCCCC2)c(N)c1-c1ccccc1	97*	10	14	1	8
CCSc1nnc2n1C(C)(C)Cc1ccccc1-2	8	0	35	6	3
CCOC(=O)C1CCCN(C2=NC(=O)/C(=C/c3ccc(N(C)C)cc3)S2)C1 (stereo unspecified)	100*	-7	-3	9	-2
O=C(c1ccc2ccccc2n1)N1CCN(c2ccccc2O)CC1	98*	6	24	-1	19
CC(C)(C)c1ccc(C(=O)OCC(=O)N2CCC(c3ccccc3)=N2)cc1	0	-11	x	-3	x
CCOc1ccc(N/C(=C(/C(Cl)=C(Cl)Cl)[N+](=O)[O-])n2cncn2)cc1	-74	x	20	x	78*
CCOC(=O)/C(=C\c1ccccc1)C(=O)CCN1CCOCC1	x	-15	x	58	x
O=C1N(Cc2ccccc2)c2ccccc2OC1(F)F	x	-3	x	x	x
CNS(=O)(=O)c1cc2c3c(cccc3c1)C(=O)NC2=O	1	58*	-17	-4	1
CCCCCn1c(=O)c2ccccc2n2c(=S)[nH]nc12	21	4	-42	20	14
Cc1cccc(NS(=O)(=O)c2ccc(C)c(C(=O)NCC(c3cccs3)N(C)C)c2)c1 (stereo unspecified)	x	-1	x	8	x

Compound activity from PubChem BioAssay.
